The text below walks through data of PubChem BioAssay (NCI).

Experiment [1] is described as follows: NCI Yeast Anticancer Drug Screen. Data for the rad50 strain (AID 155).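 Further: 0% = growth of vehicle-only cultures of the same strain.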 The conditions noted are these: S. cerevisiae rad50 strain growth inhibition, hits give high values. The method, boiled down:
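Readout: growth inhibition relative to vehicle-treated cultures. Compound exposure was carried out in a genetically defined yeast strain deficient in DNA damage repair.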

The nature of experiment [2]: NCI Yeast Anticancer Drug Screen. Data for the mec2-1 strain (AID 157). The conditions noted are these: S. cerevisiae mec2-1 strain, hits give high values. Put shortly: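 Growth inhibition is read against vehicle-treated controls after compound exposure of the mec2-1 yeast strain, which is defective in DNA damage repair or cell cycle control.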
Experiment [3] can be described thus: NCI Yeast Anticancer Drug Screen. Data for the sgs1 mgt1 strain (AID 161).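 Further: 0% = growth of cultures given vehicle only.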 To be noted: S. cerevisiae sgs1 mgt1 strain, hits give high values. Put shortly:
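Yeast cells carrying a defined DNA-repair defect were exposed to test compounds. Growth inhibition was measured relative to vehicle-treated controls.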

A short description of experiment [4]: NCI Yeast Anticancer Drug Screen. Data for the cln2 rad14 strain (AID 165).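 Further: 0% = growth equal to vehicle treated cultures.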 To be noted: S. cerevisiae cln2 rad14 strain, hits give high values. Put shortly:
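Growth inhibition, relative to vehicle-treated controls, is the read-out. The test organism is a yeast strain with defined genetic alterations, cln2 rad14.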

A short description of experiment [5]: NCI Yeast Anticancer Drug Screen. Data for the bub3 strain (AID 167). To be noted: S. cerevisiae bub3 mutant strain, hits give high values. Put shortly:
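Readout: yeast growth inhibition, expressed relative to vehicle-only wells. The test organism is a mutant strain from a panel with lesions in DNA repair or checkpoint genes.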

A short description of experiment [6]: NCI Yeast Anticancer Drug Screen. Data for the mlh1 rad18 strain (AID 175). The conditions noted are these: S. cerevisiae mlh1 rad18 strain growth inhibition, hits give high values. The method, boiled down: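 Cells of a genetically altered yeast strain, deficient in DNA damage repair, were treated with compound. Their growth was then compared with that of vehicle-treated cultures to give inhibition.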

[7] abbreviates: at 5.0 µM (retest, dose inferred, filed as 0.5).
Where [8] appears, read: at 50.0 µM (retest, dose inferred, filed as 5.0).

SMILES strings stand for the structures. This is part of a sample that, as a whole, favours compounds with a hit. Of some 79,000 tested, about 15% had one in any assay. A number with no mark means an inactive call. Active and inactive are the calls of the source. No stated cut-off is given here; in the data, active means growth inhibition above about 70%; inactive means the rest.

Consider `COC(=O)c1nnc(C(=O)OC)c2c1[nH]c1ccccc12`, for which the growth inhibition in experiment [1] (setting [7]) was 4%; in experiment [1] (setting [8]), 77% (active); in experiment [1] (at 50.0 µM), 79% (active); in experiment [2] (setting [7]) it was 2%; in experiment [2] (setting [8]), 48%; in experiment [2] (at 50.0 µM) it was 28.4%. Also, the growth inhibition is 2% in experiment [3] (setting [7]); 50% in experiment [3] (setting [8]); 55.3% in experiment [3] (at 50.0 µM); -2% in experiment [4] (setting [7]); 11% in experiment [4] (setting [8]); 10.6% in experiment [4] (at 50.0 µM). In addition, the growth inhibition was 0% in experiment [5] (setting [7]); 37% in experiment [5] (setting [8]); 42.9% in experiment [5] (at 50.0 µM); -3% in experiment [6] (setting [7]); 52% in experiment [6] (setting [8]); 40.1% in experiment [6] (at 50.0 µM).
Consider `CN(Cc1cnc2nc(N)nc(N)c2n1)c1ccc(C(=O)NC(CCC(=O)O)C(=O)O)cc1C(F)(F)F` (stereo unspecified), for which the growth inhibition in experiment [1] (setting [7]) was -2%; in experiment [1] (setting [8]), 76% (active); in experiment [1] (at 50.0 µM) it was 72.7% (active); in experiment [2] (setting [7]), 61%; in experiment [2] (setting [8]), 98% (active); in experiment [2] (at 50.0 µM), 50%. The growth inhibition in experiment [3] (setting [7]) was -12%; in experiment [3] (setting [8]), 62%; in experiment [3] (at 50.0 µM) it was 67.5%; in experiment [4] (setting [7]), -16%; in experiment [4] (setting [8]), 5%; in experiment [4] (at 50.0 µM), 29%. Moreover, the growth inhibition was -19% in experiment [5] (setting [7]); 65% in experiment [5] (setting [8]); 75.5% (active) in experiment [5] (at 50.0 µM); 0% in experiment [6] (setting [7]); 86% (active) in experiment [6] (setting [8]); 56.9% in experiment [6] (at 50.0 µM).
As to `CC(=O)/C(=C\c1ccc(Cl)cc1Cl)C(=O)CCN(C)C`, the growth inhibition is 4% in experiment [1] (setting [7]); 99% (active) in experiment [1] (setting [8]); 97.5% (active) in experiment [1] (at 50.0 µM); -3% in experiment [2] (setting [7]); 99% (active) in experiment [2] (setting [8]); 99.3% (active) in experiment [2] (at 50.0 µM). The growth inhibition in experiment [3] (setting [7]) was 11%; in experiment [3] (setting [8]), 99% (active); in experiment [3] (at 50.0 µM) it was 97.3% (active); in experiment [4] (setting [7]), 4%; in experiment [4] (setting [8]), 98% (active); in experiment [4] (at 50.0 µM), 76% (active). For the same compound, the growth inhibition in experiment [5] (setting [7]) is -1%; in experiment [5] (setting [8]), 98% (active); in experiment [5] (at 50.0 µM), 98% (active); in experiment [6] (setting [7]), 1%; in experiment [6] (setting [8]), 98% (active); in experiment [6] (at 50.0 µM) it was 98.8% (active).
With `CC1=C(C)C(=O)C(C(C)(C)CC(=O)n2cc(F)c(=O)[nH]c2=O)=C(C)C1=O`, the growth inhibition in experiment [1] (setting [7]) is 24%; in experiment [1] (setting [8]) it was 87% (active); in experiment [1] (at 50.0 µM) it was 93.5% (active); in experiment [2] (setting [7]), 22%; in experiment [2] (setting [8]), 98% (active); in experiment [2] (at 50.0 µM), 97.5% (active). The growth inhibition in experiment [3] (setting [7]) was 56%; in experiment [3] (setting [8]), 95% (active); in experiment [3] (at 50.0 µM) it was 97.2% (active); in experiment [4] (setting [7]), 11%; in experiment [4] (setting [8]), 46%; in experiment [4] (at 50.0 µM), 41.6%. Moreover, the growth inhibition in experiment [5] (setting [7]) is 0%; in experiment [5] (setting [8]), 63%; in experiment [5] (at 50.0 µM) it was 1.05%; in experiment [6] (setting [7]), 18%; in experiment [6] (setting [8]) it was 85% (active); in experiment [6] (at 50.0 µM) it was 86.8% (active).
Take `CN1c2ccccc2S(=O)(=O)n2c(CCc3ccccc3)nnc21`: the growth inhibition in experiment [1] (setting [7]) was 1%; in experiment [1] (setting [8]), 10%; in experiment [1] (at 50.0 µM), 14.3%; in experiment [2] (setting [7]), 5%; in experiment [2] (setting [8]) it was 13%; in experiment [2] (at 50.0 µM), -3%. The growth inhibition in experiment [3] (setting [7]) was 10%; in experiment [3] (setting [8]) it was 10%; in experiment [3] (at 50.0 µM), -6.9%; in experiment [4] (setting [7]) it was 17%; in experiment [4] (setting [8]), 14%; in experiment [4] (at 50.0 µM), 9.85%. The growth inhibition in experiment [5] (setting [7]) was 9%; in experiment [5] (setting [8]), 15%; in experiment [5] (at 50.0 µM) it was -10.7%; in experiment [6] (setting [7]), 10%; in experiment [6] (setting [8]) it was 17%; in experiment [6] (at 50.0 µM), 32.5%.
Consider `CCN(CC)CCOc1ccc(-c2cc(-c3ccccc3)nc(N)n2)cc1`, for which the growth inhibition was 49% in experiment [1] (setting [7]); 98% (active) in experiment [1] (setting [8]); 76.5% (active) in experiment [1] (at 50.0 µM); 58% in experiment [2] (setting [7]); 99% (active) in experiment [2] (setting [8]); 79.5% (active) in experiment [2] (at 50.0 µM). Also, the growth inhibition was 44% in experiment [3] (setting [7]); 91% (active) in experiment [3] (setting [8]); 85.2% (active) in experiment [3] (at 50.0 µM); 73% (active) in experiment [4] (setting [7]); 93% (active) in experiment [4] (setting [8]); 59.3% in experiment [4] (at 50.0 µM). The growth inhibition is 58% in experiment [5] (setting [7]); 92% (active) in experiment [5] (setting [8]); 81.3% (active) in experiment [5] (at 50.0 µM); 55% in experiment [6] (setting [7]); 99% (active) in experiment [6] (setting [8]); 77.8% (active) in experiment [6] (at 50.0 µM).
`C=C(c1ccccc1)[P+](c1ccccc1)(c1ccccc1)c1ccccc1`: the growth inhibition was 97% (active) in experiment [1] (setting [7]); 99% (active) in experiment [1] (setting [8]); 99.2% (active) in experiment [1] (at 50.0 µM); 99% (active) in experiment [2] (setting [7]); 100% (active) in experiment [2] (setting [8]); 99.6% (active) in experiment [2] (at 50.0 µM). The growth inhibition in experiment [3] (setting [7]) is 99% (active); in experiment [3] (setting [8]), 99% (active); in experiment [3] (at 50.0 µM) it was 99.5% (active); in experiment [4] (setting [7]), 97% (active); in experiment [4] (setting [8]), 99% (active); in experiment [4] (at 50.0 µM) it was 99% (active). In addition, the growth inhibition in experiment [5] (setting [7]) was 92% (active); in experiment [5] (setting [8]) it was 99% (active); in experiment [5] (at 50.0 µM) it was 99% (active); in experiment [6] (setting [7]), 98% (active); in experiment [6] (setting [8]) it was 99% (active); in experiment [6] (at 50.0 µM), 99.5% (active).
